Assay outcomes from PubChem.
YB-1 expression = YB-1 expression inhibition. U2OS, qRT-PCR YB-1 vs CDIP delta delta Cp, 16 h; active compounds read high; zero = DMSO, each unit about twofold. delta delta Cp (YB-1 minus CDIP) (no concentration beside the values). hit rate 0.37% among 30,000. AID 434959;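 active = delta delta Cp rounded down to an integer at or above 3, about 3 SD of DMSO wells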;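 also: higher means less YB-1 transcript or more CDIP transcript relative to DMSO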
BJeLR viab HTS = compounds reducing viability of BJeLR cells | BJeLR fibroblasts viability, CellTiterGlo ATP luminescence, 48 h; HRASV12, hTERT and SV40 LT/ST transformed | viability loss activity score, % (no concentration beside the values) | hit rate 0.64% among 30,000 | AID 2275; in the data active = viability loss activity score above about 50%; inconclusive = no clear call, values can overlap the other calls; inactive = below about 35%;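 also: higher score means fewer live cells and less ATP luminescence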
MITF inhib = MITF inhibition. TRPM1 promoter luciferase, luminescence, 24 h. inhibition, % (no concentration beside the values). hit rate 0.28% among 37,000. AID 2240; in the data active = inhibition above about 85%; inconclusive = no clear call, values can overlap the other calls; inactive = below about 68%;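 also: human melanocyte line stably carrying TRPM1 promoter luciferase reporter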
Hedgehog inh = Sonic Hedgehog pathway inhibition; Shh-LIGHT2 Gli-luciferase reporter, 30 h; inhibition, % (concentration not given with the values); hit rate 2.1% among 22,000;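 active = mean inhibition across valid replicates above about 65%, limit read from the data; inconclusive = mean under the limit, yet half or more replicates past it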;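 also: pathway switched on by Shh-conditioned medium diluted 1 in 25 in low serum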
Numbers without * were called inactive; ! = not confirmed by another sample. Shown is part of a subset that was picked to be rich in hits.

How did CC(=O)OC[C@]12CCC(C)=C[C@H]1O[C@@H]1[C@H](O)[C@@H](OC(C)=O)[C@@]2(C)[C@]12CO2 do in these assays?
YB-1 expression: 0.61; BJeLR viab HTS: 122*; MITF inhib: 92*; Hedgehog inh: 109*

How did C[C@]12CC[C@H](O)C[C@H]1CCC1C2CC[C@]2(C)[C@@H](C3=CC(=O)OC3)[C@@H](O)C[C@]12O (stereo partly specified) do in these assays?
YB-1 expression: 0.42; BJeLR viab HTS: 30; MITF inhib: -9; Hedgehog inh: -47

Results for CC[C@@]1(O)C(=O)OCc2c1cc1n(c2=O)Cc2cc3c(O)cccc3nc2-1 ?
YB-1 expression: 1.4; BJeLR viab HTS: 107*; MITF inhib: 66; Hedgehog inh: 68*

How did C[C@@H]1Cc2c(Cl)cc(C(=O)N[C@@H](Cc3ccccc3)C(=O)O)c(O)c2C(=O)O1 do in these assays?
YB-1 expression: 1; Hedgehog inh: 78*

What do the screens show for `CCC(C)(O)C(=O)O[C@H]1C(=O)O[C@@H]2C[C@H]3C(C)=CC(=O)[C@@H](O)[C@]3(C)[C@H]3[C@@]4(O)OC[C@]32[C@@H]1[C@@H](C)[C@H]4O` (stereo partly specified)?
YB-1 expression: 0.74; BJeLR viab HTS: 114*; MITF inhib: 92*; Hedgehog inh: 67*

What do the screens show for `C[C@@H]1O[C@@H](O[C@@H]2C=C3CC[C@@H]4C(CC[C@]5(C)[C@@H](c6ccc(=O)oc6)CC[C@]45O)[C@@]3(C)CC2)[C@H](O)[C@H](O)[C@H]1O` (stereo partly specified)?
YB-1 expression: 1.8; BJeLR viab HTS: 99*; MITF inhib: 20; Hedgehog inh: 23

Results for CNc1ccccc1C(=O)O ?
YB-1 expression: 0.2; BJeLR viab HTS: -7; MITF inhib: -9; Hedgehog inh: 2

How did COc1cc2c(c(OC)c1OC)-c1cc3c(cc1[C@H](OC(C)=O)[C@H]1COC(=O)[C@@H]1C2)OCO3 do in these assays?
YB-1 expression: -0.4; BJeLR viab HTS: 60*; MITF inhib: 26; Hedgehog inh: 83*

How did O=C(Cn1cc(C(=O)c2ccccc2)c2ccccc21)Nc1ccc(F)cc1 do in these assays?
MITF inhib: 38

Results for COCc1cc(OC(=O)N(C)C)nc(COc2ccc(Cl)cc2)n1 ?
BJeLR viab HTS: 4

Results for N#CC(c1ccccc1)c1ccccc1 ?
BJeLR viab HTS: -6

What do the screens show for `CC1=CC2/C=C(\C)CCC(O)C(O)/C=C/C(=O)C23C(=O)NC(CC(C)C)C3C1C` (stereo unspecified)?
YB-1 expression: 1.1; BJeLR viab HTS: 96*; MITF inhib: 89*; Hedgehog inh: 71*

Results for C/C1=C/[C@@H](C)C/C=C/[C@H]2[C@@H]3O[C@]3(C)[C@@H](C)[C@H]3[C@H](Cc4c[nH]c5ccccc45)NC(=O)[C@]32C(=O)/C=C\C(=O)[C@@H]1O ?
YB-1 expression: 0.48; Hedgehog inh: 102*

How did CC1=CC(=O)C2=C(C)C[C@H](O)[C@@H]3[C@H](OC(=O)[C@@H]3C)[C@@H]12 do in these assays?
YB-1 expression: 0.33; Hedgehog inh: -18

Results for C[CH2][Hg][S]c1ccccc1C(=O)O ?
YB-1 expression: -0.6; BJeLR viab HTS: 142*; MITF inhib: 105*; Hedgehog inh: inconclusive

What do the screens show for `CC(C)Sc1nnc(OC(=O)N(C)C)n1-c1cccc(C(F)(F)F)c1`?
BJeLR viab HTS: -6

Results for NCC(=O)Nc1ccc(Br)cc1C(=O)c1ccccc1 ?
MITF inhib: -125

What do the screens show for `CC(C)(C)c1nc2ccccc2c(=O)n1-c1ccc(F)cc1F`?
YB-1 expression: -0.17; BJeLR viab HTS: 7; MITF inhib: 2; Hedgehog inh: 1

What do the screens show for `CC1(C)C(=O)C=C[C@@]2(C)C1C(=O)C(=O)[C@]1(C)C2CC[C@@]2(C)[C@H](c3ccoc3)C[C@H]3O[C@]321` (stereo partly specified)?
YB-1 expression: 0.45; BJeLR viab HTS: 27; MITF inhib: 108*; Hedgehog inh: -14

Results for CCN1C[C@]2(C)CC[C@H](OC)[C@@]34C2[C@H](O)C([C@@H]13)[C@@]1(OC)C[C@H](OC)[C@H]2C[C@@H]4[C@@H]1[C@H]2O ?
YB-1 expression: -0.2; BJeLR viab HTS: 3; MITF inhib: -13; Hedgehog inh: -12

What do the screens show for `CCn1cnc2c(Nc3cccc(Cl)c3)nc(N[C@@H]3CCCC[C@@H]3N)nc21`?
YB-1 expression: -0.6; BJeLR viab HTS: 57*; MITF inhib: 51; Hedgehog inh: 73*

Results for COc1ccc(CC2(CCc3ccncc3)C(=O)NC(=O)N(c3cccc(C)c3)C2=O)c(OC)c1 (stereo unspecified) ?
MITF inhib: -24

Results for CC(O)CN1CC2CC(C1)c1cccc(=O)n1C2 (stereo unspecified) ?
BJeLR viab HTS: -1

Results for Cc1ccc2[nH]cc(CC(C)N)c2c1 (stereo unspecified) ?
BJeLR viab HTS: 5

Results for CNc1ccc2oc(C[C@@H]3OC4(CC[C@@H]3C)O[C@H](C(C)C(=O)c3ccc[nH]3)[C@H](C)C[C@H]4C)nc2c1C(=O)O (stereo partly specified) ?
YB-1 expression: -0.00083; BJeLR viab HTS: 72*; MITF inhib: 105*; Hedgehog inh: 104*

How did CN(C(=O)c1ccc(Cl)cc1)c1ccc(Cl)cc1C(=O)c1ccccc1 do in these assays?
BJeLR viab HTS: 2

What do the screens show for `C=C(CO)C(=O)O[C@H]1CC(=C)[C@@H]2C[C@H](O)C(=C)[C@@H]2[C@H]2OC(=O)C(=C)[C@@H]21`?
YB-1 expression: 0.68; BJeLR viab HTS: 7; MITF inhib: -45; Hedgehog inh: 90*

Results for CO[C@H]1[C@H](O)[C@H](O[C@H]2CC[C@]3(C)C4CC[C@]5(C)C(C6=CC(=O)OC6)CC[C@]5(O)C4CC[C@@H]3C2)O[C@@H](C)[C@@H]1O (stereo partly specified) ?
YB-1 expression: -0.17; BJeLR viab HTS: 111*; MITF inhib: 21; Hedgehog inh: -5

What do the screens show for `O=C(c1ccco1)c1cn(CCCOc2ccccc2)c2ccccc12`?
MITF inhib: 0

Results for C/C=C(/C)C(=O)O[C@H]1C(C)=C2[C@H]([C@@H]1OC(=O)CCCCC)[C@@](C)(OC(C)=O)C[C@H](OC(=O)CCC)[C@@]1(O)[C@H]2OC(=O)[C@@]1(C)O ?
BJeLR viab HTS: 26; MITF inhib: 69; Hedgehog inh: 105*

How did CN1CCN(CC(=O)Nc2ccc(Br)cc2C(=O)c2ccccc2)CC1 do in these assays?
MITF inhib: -13

How did CC(C)(C)c1cc(C=C(C#N)C#N)cc(Br)c1O do in these assays?
YB-1 expression: 0.67; BJeLR viab HTS: 8; MITF inhib: 78; Hedgehog inh: 88*

Results for O=c1c2ccccc2nc(CSc2ncnc3ccccc23)n1-c1ccccc1F ?
MITF inhib: 71

How did C=C1[C@@H](C)[C@H]2[C@H](Cc3ccccc3)NC(=O)[C@]23OC(=O)/C=C\[C@H](O)CCC[C@@H](C)C/C=C/[C@H]3[C@@H]1O do in these assays?
YB-1 expression: 0.46; BJeLR viab HTS: 39; MITF inhib: 21; Hedgehog inh: 65*

Results for CC1(C)C(C(=O)Nc2nccs2)C1(C)C ?
YB-1 expression: -0.28; BJeLR viab HTS: -4; MITF inhib: -3; Hedgehog inh: -30

What do the screens show for `N#CC(C#N)=Cc1cc(O)c(O)c(O)c1`?
YB-1 expression: -0.049; BJeLR viab HTS: 1; MITF inhib: -10; Hedgehog inh: 42
